Test results published in PubChem BioAssay AID449764 (Southern Research Specialized Biocontainment Screening …, 2010).
In all, about 2,300 compounds went through this assay and about 1,700 (74%) were called active. So high a share suggests a set chosen from earlier hits. This is one part of the list. Entries with a potency or affinity are not part of this list. A number with no mark means an inactive call. No rule for the calls is given here.

Experiment: Confirmatory growth inhibition assay, Mycobacterium tuberculosis H37Rv, absence of glycerol (AID 449764);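 also: growth read after 7 days of incubation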
Details: no glycerol; series mostly up to 100 µM; inhibition: at the top concentration

Row | Compound | inhibition
1 | O=c1oc(-c2ccccc2[N+](=O)[O-])nc2ccccc12 | 4.79%
2 | Cc1noc2ncnc(Sc3ccc(Cl)cc3)c12 | -1.06%
3 | O/N=C/c1cn(-c2ccc(Cl)cc2)nn1 | -16.6%
4 | CN1CCN(c2ccc(C(=O)c3cn(-c4ccc(F)c(Cl)c4)nn3)cc2)CC1 | 3.46%
5 | Cc1ccc(Cl)cc1NC(=O)CN1CCN(S(=O)(=O)N2CCOCC2)CC1 | 0.89%
6 | Cc1ccc2[nH]c3c(c2c1)CN(C(=O)CN1CCN(c2ccccn2)CC1)CC3 | 10.3%
7 | COc1cc(CNC(=O)CCCCCCC(C)C)ccc1O | 22.9%
8 | CCCCNC(=O)Nc1nnc(-c2ccc(OCC)cc2)o1 | 4.04%
9 | CN(C)C=Nc1ccc2nn(-c3ccccc3)nc2c1 | -12.8%
10 | O=C(Nc1ccc(Cl)cc1)N(Cc1nc2ccccc2c(=O)[nH]1)Cc1cccs1 | -0.82%
11 | CCOc1ccc(N/C(C)=C/C(=O)c2ccc3c(c2)OCCO3)cc1 | -1.38%
12 | Cc1[nH]nc(SCC(=O)NCc2ccccc2)c1[N+](=O)[O-] | 3.69%
13 | CCC(C)n1c(NC(=O)c2ccccc2)c(C#N)c2nc3ccccc3nc21 (stereo not given) | 8.82%
14 | COc1ccc(-c2oc3ccc(-c4ccc(OC)nc4)cc3c2C#CC2(O)CCCCC2)cc1 | 7.76%
15 | Cc1cc(=O)oc2cc(OC(=O)C3CCN(C(=O)c4ccc(F)cc4)CC3)ccc12 | -1.62%
16 | CC12CN3CCN(CC(C3)/C1=N\NC(=O)Nc1cccc(Cl)c1)C2 | 5.72%
17 | Cc1ccccc1-c1nc(CN2CCC(C(=O)NCCC3=CCCCC3)CC2)c(C)o1 | 4.01%
18 | Cc1ccc2nc(SCC(=O)Nc3ccc4c(c3)CCC4)[nH]c2c1 | 5.82%
19 | CCCc1cc2c(cc1NC(=O)c1ccccc1Cl)OCO2 | 7.35%
20 | Cc1sc2nc3c4ccccc4c(NCc4ccco4)nn3c(=O)c2c1C | -4.52%
21 | Cc1ccc(C2CN(C)C3(C(=O)Nc4ccccc43)C23COc2ccccc2C3=O)cc1 (stereo not given) | -10.1%
22 | CCOc1ccc(N=c2scc(-c3ccccc3)n2CCO)cc1 | -0.96%
23 | CC1(C)OC(=O)C(=NNc2ccc(Cl)cc2)C(=O)O1 | 9.09%
24 | Cc1cccc(CSc2nc3c(c(-c4cccs4)c2C#N)CN(C)CC3)c1 | 5.32%
25 | CC1(C)CC(=O)c2c(O)cc(OCc3ccc(Br)cc3)cc2O1 | 27.8%
26 | O=C(CNC(=O)c1ccc(Cl)cc1)c1ccc(Cl)cc1 | 4.82%
27 | COC(=O)C(Cc1ccc(OC(=O)c2ccc(C(F)(F)F)cc2)cc1)N1Cc2ccccc2C1=O (stereo not given) | 5.41%
28 | Cc1ccsc1/C=N/Nc1ccc(F)cc1F | -13.4%

Row | Compound | inhibition
29 | CCOC(=O)c1ccc(N=Cc2nc3ccccc3n2C)cc1 | -0.5%
30 | CC1(C)CC(=O)c2cc(C(=O)NNc3ccccc3)c(=O)n(-c3ccccc3)c2C1 | 1.32%
31 | Cn1cnnc1SCc1ccc(-c2ccc(Br)cc2)o1 | 3.16%
32 | O=C(Nc1ccc(CN2CCOCC2)cc1)c1ccc(-c2cc(Cl)ccc2Cl)o1 | 13.3%
33 | CCOC(=O)c1ccc(N=C2S/C(=C\c3cc(C)n(-c4cccnc4)c3C)C(=O)N2C)cc1 | -1.19%
34 | O=C(COC(=O)C1CC2CCCC(C1)C2=O)NNC(=O)c1ccccc1F (stereo not given) | 6.77%
35 | C(=C\c1ccccc1)/C=N/Nc1nc2ccccc2s1 | 16.2%
36 | CC1(c2ccc(Cl)c(Cl)c2)NC(=S)N2C1NC(=S)N2c1ccccc1 (stereo not given) | 8.16%
37 | CC(=O)Oc1c(C)cc(Cl)cc1C(=O)Nc1ccc([N+](=O)[O-])cc1Cl | -3.94%
38 | CCCc1nc2oc(C(=O)OCC)c(N)c2c2c1COC(C)(C)C2 | 9.84%
39 | O=C1c2ccccc2C(=O)N1Nc1ccccc1 | -0.14%
40 | CCc1noc(C)c1C(=O)Nc1nc(-c2ccc(F)cc2)c(C)s1 | -3.73%
41 | COc1ccc(-c2nc(NC(=O)c3[nH]c(C)c(C(C)=O)c3C)sc2C)cc1 | 0.11%
42 | CCOC(=O)c1ccc(Nc2cc3ccccc3c(=O)[nH]2)cc1 | 5.75%
43 | CCCCOP(=O)(OCCCC)C(Nc1ccc(C(=O)OCC)cc1)c1ccncc1 (stereo not given) | 7.49%
44 | Cc1ccc(C)c2nc(N3CCCC3)c(C#N)cc12 | 1.81%
45 | N=c1c(C(=O)NC2CCCCC2)cc2c(=O)n3ccccc3nc2n1Cc1ccc(F)cc1 | -0.07%
46 | Cc1ccc(S(=O)(=O)CNC(=S)c2ccc3ccccc3c2)cc1 | 12.2%
47 | O=C(NC1CCCCCC1)c1ccccc1-c1ccccc1 | 2.75%
48 | CCOC(=O)N1CCN(C(=O)COC(=O)C2CCN(S(=O)(=O)c3c(Cl)cccc3Cl)CC2)CC1 | -0.31%
49 | CCOc1ccccc1NC(=O)C12CC3CC(C1)CC(c1ccc(C)cc1)(C3)C2 | 3.63%
50 | COC(=O)CNC(=O)CSc1nc2sc(-c3ccccc3)cc2c(=O)n1-c1ccccc1 | 9.12%
51 | CCOc1ccc(-c2nn3c(-c4ccccc4)nnc3s2)cc1 | -10.9%
52 | Cc1ccccc1-c1nc2cc(N)ccc2o1 | -20%
53 | CCCCCCCCCCNC(=O)C(=O)Nc1ccccn1 | -1.26%
54 | CCCCCCCCCCCCCCCC(=O)NCCO | -3.35%
55 | O=C(/C=C/c1ccco1)Nc1cccc(-c2nc3ccccc3[nH]2)c1 | 13.6%
